The record followed here is the supplement of paper PMC10127200.

Structures can show the parent of a compound that is named as a salt.

For the experiment, the system named is 786-O. Put plainly: Euclidean distance of Cell Painting phenotypic profile (signed KS, 77 features) to DMSO centroid (dimensionless distance); 5 or 10 uM (library dependent); higher = stronger phenotypic change vs DMSO (phenoactivity). The conditions noted are these: 48 h. The method, boiled down:
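Phenoactivity is defined as the Euclidean distance from a compound profile to the median vehicle profile. Each profile comprised 77 Harmony features, scored as signed Kolmogorov-Smirnov statistics versus same-plate vehicle wells, then plate-position corrected, correlation-weighted and replicate-averaged at the top dose. Five cancer lines and one healthy fibroblast line were exposed to library compounds for 48 h at 10 or 5 uM (0.1% DMSO final).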
For the molecule `O=c1cc(-c2ccc(O)cc2)oc2cc(O)cc(O)c12` [Apigenin], the Euclidean distance stood at 1.18.

For `CC(C)NCC(O)COc1cccc2[nH]ccc12` (centres undefined) [Pindolol], the Euclidean distance is 0.941.

Consider `COC(=O)C1=C(C)NC(C)=C(C(=O)OC2CCCN(Cc3ccccc3)C2)C1c1cccc([N+](=O)[O-])c1` (centres undefined) [Benidipine HCl], for which the Euclidean distance was found to be 1.39.

In the case of `CCc1cc(/C(C)=N/OCc2ccc(C3CCCCC3)c(C(F)(F)F)c2)ccc1CN1CC(C(=O)O)C1` [BAF312 (Siponimod)], the Euclidean distance was 1.61.

The molecule `O=C(O)c1cccnc1` [Nicotinic Acid] registered an Euclidean distance of 1.53.

Take `CC(=O)c1ccc(S(=O)(=O)NC(=O)NC2CCCCC2)cc1` [Acetohexamide]: the Euclidean distance was determined as 0.925.

In turn, `CCOC(=O)[C@H](CCc1ccccc1)N[C@@H](C)C(=O)N1CCC[C@H]1C(=O)O` [Enalapril Maleate] gave an Euclidean distance of 1.04.

In turn, `C[C@H]1C[C@H]2[C@@H]3CCC4=CC(=O)C=C[C@]4(C)[C@@]3(F)[C@@H](O)C[C@]2(C)[C@@]1(O)C(=O)CO` [Betamethasone] gave an Euclidean distance of 1.28.

`O=c1ccc2ccccc2o1` [Coumarin] registered an Euclidean distance of 1.02.

As for `O=C(NC(Cc1cc(=O)[nH]c2ccccc12)C(=O)O)c1ccc(Cl)cc1` (centres undefined) [Rebamipide], the Euclidean distance was found to be 1.17.

Consider `COc1ccccc1N1CCN(CC(O)COc2cccc3ccccc23)CC1` (centres undefined) [Naftopidil], for which the Euclidean distance was 1.4.

The molecule `CCC[C@@H]1C[C@@H](C(=O)N[C@@H]([C@H]2O[C@H](SC)[C@H](OP(=O)(O)O)[C@@H](O)[C@H]2O)[C@H](C)Cl)N(C)C1` [Clindamycin Phosphate] returned an Euclidean distance of 1.64.

For `N[C@@H](Cc1c[nH]c2ccccc12)C(=O)O` [L-Tryptophan], the Euclidean distance was 0.689.

In the case of `Nc1ccc(C(=O)O)c(O)c1` [4-Aminosalicylic acid], the Euclidean distance turned out to be 0.634.

Molecule `Cc1cc(C)nc(NS(=O)(=O)c2ccc(N)cc2)n1` [Sulfamethazine Sodium Salt] showed an Euclidean distance of 0.877.

`Cc1ccc(C(C)C)c(O)c1` [Thymol] came in with an Euclidean distance of 0.798.

`NC(=O)c1cccc(-c2cccc(OC(=O)NC3CCCCC3)c2)c1` had an Euclidean distance of 0.656.

On to `O=S(=O)(c1ccccc1)c1cnc2c(N3CCNCC3)cccc2c1`, for which the Euclidean distance came out at 0.96.

With `COc1cc(C(=O)O)ccc1NC(=O)[C@@H]1N[C@@H](CC(C)(C)C)[C@](C#N)(c2ccc(Cl)cc2F)[C@H]1c1cccc(Cl)c1F` [Idasanutlin (RG-7388)], the Euclidean distance was 1.61.

`O=c1cc(-c2ccccc2)oc2cc(O)cc(O)c12` [Chrysin] registered an Euclidean distance of 1.58.

As for `C[C@@H](O[C@H]1OCCN(Cc2n[nH]c(=O)[nH]2)[C@H]1c1ccc(F)cc1)c1cc(C(F)(F)F)cc(C(F)(F)F)c1` [Aprepitant], the Euclidean distance is 1.15.

The molecule `c1cnc2cc3c(cc2n1)[C@@H]1CNC[C@H]3C1` [Varenicline Tartrate] came in with an Euclidean distance of 0.702.

As to `Oc1c(Cl)cc(Cl)cc1Sc1cc(Cl)cc(Cl)c1O` [Bithionol], the Euclidean distance is 0.758.

With `C[N+](C)(C)CCOC(N)=O` [Carbachol], the Euclidean distance turned out to be 1.07.

Consider `Nc1ncnc2c1c(-c1cnc3[nH]ccc3c1)nn2C1CCCC1`, for which the Euclidean distance was 4.92.

With `NC(=O)NCCC[C@H](N)C(=O)O` [L-Citrulline], the Euclidean distance amounted to 1.08.

`CN(C)CCCN1c2ccccc2CCc2ccccc21` [Imipramine HCl] came in with an Euclidean distance of 1.05.

On to `CCn1c(=O)c2c(nc(/C=C/c3ccc(OC)c(OC)c3)n2C)n(CC)c1=O` [Istradefylline], for which the Euclidean distance turned out to be 1.47.

`CCNC(=O)CC[C@H](N)C(=O)O` [L-Theanine] came in with an Euclidean distance of 1.64.

In the case of `NCCCC[C@H](N[C@@H](CCc1ccccc1)C(=O)O)C(=O)N1CCC[C@H]1C(=O)O` [Lisinopril dihydrate], the Euclidean distance is 1.2.

Molecule `CN(C)CCOC(c1ccccc1)c1ccccc1.Cn1c(=O)c2[nH]c(Cl)nc2n(C)c1=O` [Dimenhydrinate] displayed an Euclidean distance of 0.947.

`CC1=C(C(=O)OC(C)C)C(c2cccc([N+](=O)[O-])c2)C(C(=O)OC2CN(C(c3ccccc3)c3ccccc3)C2)=C(N)N1` (centres undefined) [Azelnidipine] registered an Euclidean distance of 1.85.

Molecule `COC1CCN(C(=O)c2cc(Cc3n[nH]c(=O)c4ccccc34)ccc2F)CC1` registered an Euclidean distance of 1.09.

The molecule `CCN(CC)CCNC(=O)c1ccc(N)cc1` [Procainamide HCl] displayed an Euclidean distance of 0.693.

As to `c1ccc2c(Oc3nc(Nc4ccc(N5CCOCC5)cc4)c4ncn(C5CCCCC5)c4n3)cccc2c1` [Purmorphamine], the Euclidean distance amounted to 1.93.

`Cc1nc(C#Cc2ccnc(Cl)c2)c(C)n1-c1ccc(OC(F)(F)F)cc1` had an Euclidean distance of 0.836.

As for `O=C1[C@H](CC[C@H](O)c2ccc(F)cc2)[C@@H](c2ccc(O)cc2)N1c1ccc(F)cc1` [Ezetimibe], the Euclidean distance was determined as 1.74.

Turning to `CC1(C)S[C@@H]2[C@H](NC(=O)[C@H](N)c3ccccc3)C(=O)N2[C@H]1C(=O)O` [Ampicillin Trihydrate], the Euclidean distance was found to be 1.3.

With `Cc1ccc(Sc2cncc3sc(C(N)=O)cc23)cc1`, the Euclidean distance worked out at 1.1.
